The sample as a whole holds a higher share of hits than the screen did.
Pf Dd2 inh: Plasmodium falciparum Dd2 growth inhibition. P. falciparum Dd2 growth, SYBR Green, 72 h. Potency, µM (doses to about 28.9 µM), usual class: inhibitors. 4.3% of 120,000 active. AID 1347417; active means well fitted inhibition curve with a large enough effect; further: nearly all actives have a fitted effect of over 65% in size
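Readout: SYBR Green fluorescence, 485 nm excitation, 535 nm emission, after ~16 h lysis at 37C. Before that, Dd2-infected red cells (2.5% hematocrit) grew 72 h with compound, 29 uM top final concentration.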
A number is an active result; i = inactive; [ ] = another dose, or the depositor's remark.

SMILES	Pf Dd2 inh
Clc1ccc(CN2CCc3nc(Nc4ccc5c(c4)OCCO5)ncc3C2)cc1	i
O=C(CSCc1ccc(F)cc1)N1CCN(c2ccccc2F)CC1	i
O=C(Nc1ccc(F)cc1)Nc1cccc(-c2ccc(N3CCOCC3)nn2)c1	i
CCOC(=O)N1CCc2c(sc(NCc3cccc(F)c3)c2C(=O)Nc2ccc(OC)cc2)C1	7.9µM
C[C@@]1(O)CCN(C(=O)C2(c3ccccc3)CC2)C[C@@H]1Cc1ccccc1	i
COC(=O)c1c(-c2ccc(Cl)cc2)noc1N1CCN(c2ccc(C(C)=O)cc2)CC1	i
COc1cccc(CC(=O)N2CCCC(c3noc(COc4ccccc4F)n3)C2)c1 (stereo not given)	i
CCN(Cc1noc(C2CCC2)n1)C(=O)C(C)Oc1ccc2ccccc2c1 (stereo not given)	i
CNC(=O)[C@@H]1C[C@H](n2cc(CNC(=O)Nc3ccc(C)c(Cl)c3)nn2)CN1	i
O=C(C1CC1)N1CCc2cc(Br)cc(S(=O)(=O)Nc3ccc(F)c(F)c3)c21	i
COc1ccc(C(=O)N[C@@H]2CCC[C@@H]2C(=O)NCCC2=CCCCC2)cn1	i
CNC(=O)[C@@H](c1ccccc1)N1CCC[C@H]1C(=O)NCC1CC1	i
CCCn1ccnc1CN1CCCC12CCN(c1ccc(C(F)(F)F)cn1)CC2	11.2µM
Cc1cc(C(=O)N2CCC3(COc4ncccc4S(=O)(=O)N3)C2)no1 (stereo not given)	i
CSc1ccc(-c2ccc3c(c2)C(=O)N2CC[C@H](NC(=O)C4CCCC4)[C@H]2C(=O)N3)cc1	i
Cc1cnc(C2CC2)n1CCNC(=O)C1CCN1C1CCCCC1 (stereo not given)	i
N#Cc1cccc(C(=O)N2CCC(n3cc(-c4nc(C5CC5)no4)nn3)C2)c1 (stereo not given)	i
CCOc1ccc(NC(=O)CSc2nnc(NC(=O)Nc3ccccc3)s2)cc1	i
C[C@H](NC(=O)C[C@@H]1c2nc(NC(=O)c3ccc(F)cc3)sc2C[C@@H]2[C@](C)(CO)[C@H](O)CC[C@]21C)c1ccccc1	2.51µM
COCCNC(=O)C(NC(=O)c1cccc(OC)c1)C1CCN(C(=O)c2ccc(C)cc2)CC1 (stereo not given)	i
Cc1ccc(N(CC(=O)Nc2ccc(C)c(F)c2)S(=O)(=O)c2c(C)n[nH]c2C)cc1	8.9µM
COc1c[nH]c(CN2CCCC(CCc3ccccc3C(F)(F)F)C2)cc1=O (stereo not given)	8.9µM
CC1CCN(S(=O)(=O)N2CCC(C(=O)N3CCCC3c3nc(C4CCOCC4)no3)CC2)CC1 (stereo not given)	i
Cc1ccc2c(c1)N1C(=O)OC[C@@H]1CCN(C(=O)CCC(=O)O)C2	i
Cc1nn(-c2ccc(C(C)C)cc2)c(C)c1[C@@H]1C=C[C@@H](NCc2cccc(Cl)c2)C1	i
SMILES	Pf Dd2 inh
O=C(Nc1ccccc1)N1CCCC(c2nn(-c3ccccc3)c(=O)[nH]2)C1 (stereo not given)	i
O=C(c1ccc(F)cc1)n1nc(-c2ccccc2)nc1NCc1ccc(F)cc1	i
Cc1ccc(-c2c3c(=O)n(C)c(=O)n(C)c3c3c(-c4cccc(C)c4)nc4ccccc4n23)cc1	i
CCN(CC)C(=O)[C@@H]1CCC[C@@H](NC(=O)c2cnccn2)CN(C)C(=O)C1	i
O=S1(=O)CCC(S(=O)(=O)Nc2ccc(F)cc2)C1 (stereo not given)	i
Cc1cc(C(F)(F)F)n2ncc(C(=O)N3C[C@@H](C)[C@](O)(C4CCC4)C3)c2n1	14.1µM
CCc1nc(-c2c3n(c(=O)n(Cc4ccccc4)c2=O)CCCCC3)no1	i
C=CCN1CCN(C(=O)CCC[C@@H]2[C@H]3CCCN4CCC[C@@H](CN2C(=O)c2ccccc2)[C@@H]34)CC1	10µM
N#Cc1ccc(O[C@@H]2COCC[C@H]2NC(=O)Cn2nnnc2N)cc1	i
O=c1c2sc3ccccc3c2n(Cc2cccc(C(F)(F)F)c2)c(=O)n1Cc1ccc(F)cc1	11µM
O=C1CC(C(=O)O)C2(CCN(C(=O)c3ccc4c(c3)OCO4)CC2)N1 (stereo not given)	i
Cc1noc(-c2cn(C3CCN(C(=O)c4ccc(C)s4)CC3)nn2)n1	i
O=C1NC(=NC2CCCCC2)C2(CCN(Cc3ccsc3)CC2)N1c1cccnc1	i
Cc1ccc(Cn2c(SCc3ccc(C(=O)NC4CCCCC4)cc3)nc3ccncc32)cc1	11µM
CCOc1ccc(-c2cc(C(=O)N3CCN(c4cccc(C)c4)C(C)C3)c3ccccc3n2)cc1 (stereo not given)	i
Clc1ccc(Nc2c(-c3ccccc3Cl)nc3ccc(Cl)cn23)cc1	i
Cc1ccccc1CC(=O)N1CCC2(CC1)N=C(c1cccc(Br)c1)NO2	i
Cc1ncc(S(C)(=O)=O)c(NCCn2nc(C)nc2C)n1	i
CN(C)c1ccc(CN2CCC(N3CCOCC3=O)CC2)cc1	i
CN(Cc1ccccc1)Cc1c(O)ccc2c(=O)c(-c3ccccc3)c(C(F)(F)F)oc12	4µM
CN1C(=O)CC(C(=O)O)C12CCN(Cc1cn(C)nc1-c1ccccc1)CC2 (stereo not given)	i
COCCCNC(=O)CSc1nc2c(sc3ccccc32)c(=O)n1CCCC(=O)NCCOC	i
Cc1cccc(NC(=O)CC2Nc3cccc4cccc(c34)NC2=O)c1 (stereo not given)	i
Cc1ccc2nc(-c3cccs3)c(Nc3ccc4c(c3)OCCO4)n2c1	i
Cc1cccc(-n2ccnc2SCC(=O)Nc2ccc(F)cc2F)c1C	i
